The results in this text go back to ChEMBL document CHEMBL4513216, “Probing the Open Global Health Chemical Diversity Library for Multistage-Active Starting Points for Next-Generation Antimalarials” (ACS Infect Dis, 2020).

The whole screen tested about 69,000 compounds, of which about 8,600 (12%) showed an effect of 50% or more. The entries come from a sample that favours strong results as a whole.

The test system of the experiment is Plasmodium berghei. As to the kind of experiment: Screen against P. berghei liver stage (PbLuc), transformed with Luciferase, at 10uM. The settings on record: tested at 10 uM. The experiment is classed as functional, HepG2.
Take `O=C(O)c1ccccc1-c1ccc(CN2CCC(CO)C2)cn1` (stereo not given): the INHIBITION was 33.2%.

Turning to `C[C@@H]1C[C@@H]2CCN(Cc3ccccn3)C[C@H]2O1`, the INHIBITION came to 55.5%. Then `CC(C)c1nc(-c2ccnc(N3CCNCC3)n2)no1`, with 18.2%; and `CN1CCC(C(=O)N2CCC(c3ccc4c(N)n[nH]c4n3)CC2)CC1`, with 34.75%.

Consider `CN(C)C(=O)c1cccc(CN2CCN(CC(O)C(C)(C)C)CC2)c1` (stereo not given), for which the INHIBITION was determined as -13.5%.

For `Cc1ccoc1C(=O)NC1CCN(C(=O)Nc2ccccn2)CC1`, the INHIBITION is -31.8%. The value for `CC(C)c1ocnc1C(=O)NC(c1nnc2n1CCNCC2)C(C)C` (stereo not given) was 65.5%; that for `CC1Cc2ccccc2N1C(=O)Cn1nc(-c2cccs2)ccc1=O` (stereo not given) was 44.3%; that for `COc1ccc(-n2cc3[nH]c(=O)n(Cc4cccc(F)c4)n3c2=O)cc1` was -67%. The value for `CN(C)C(=O)CCNC(=O)Nc1cccc(Cl)c1-n1cccn1` was -10.3%; that for `CCSCCNc1nc2c(s1)c(C)nn2C` was 25.8%; that for `CCn1cc(C(=O)N2C[C@H]3CC(Oc4ccccc4)C[C@H]3C2)cn1` (stereo not given in full) was -17.715%. The value for `Cc1nccnc1C1CCN(C2CCCC2O)CC1` (stereo not given) was -59.6%. Turning to `CCCNC(=O)c1cccc(CNCc2csc(C(C)(C)C)n2)c1`, the INHIBITION is listed as 77.4%. In the case of `Cc1occc1C(=O)N1CCCC2(CCN(CCN3CCCC3)C2=O)C1` (stereo not given), the INHIBITION amounted to 23.5%. For `CS(=O)(=O)N1CCn2c(C(=O)N3CCOCC3)cnc2C1`, the INHIBITION is on record as 52.6%. The value for `CN(C)CCNC(=O)c1ccc(S(=O)(=O)N[C@@H]2CCNC2)cc1` was 87.9%; that for `Nc1cc(-c2cccc3c2CCNC3)ncn1` was 28.7%. The value for `CN1CC2(CNCCN(C(=O)Nc3ccccc3)C2)CC1=O` (stereo not given) was -36.8%; that for `CCc1noc(CN(CC)Cc2cc3ccc(F)cc3[nH]c2=O)n1` was -52.7%.

Turning to `CN1CCN(c2cnn(Cc3ccc(S(C)(=O)=O)cc3)c(=O)c2)CC1`, the INHIBITION is recorded as 51.5%. Regarding `CN(C)c1ccc(C(=O)N2CCN(CC(O)C(C)(C)C)CC2)nn1` (stereo not given), the INHIBITION stood at 7.12%. Then `Cc1ccc(NS(=O)(=O)C=c2[nH]c(=O)n3cccc3c2=O)cc1`, with -53.7%.

As to `CCn1cc(CN2CCC(CN3CCCCC3)CC2)cc1C#N`, the INHIBITION came to 6.88%. For the compound `CCCc1cc(=O)n(CC(=O)NC(C)C)c(-n2nc(C)cc2C)n1`, the INHIBITION is reported as 29.3%. For the compound `OCc1n[nH]c(-c2ccc(F)cc2)n1`, the INHIBITION was -17%. Regarding `N#CC1(NC(=O)c2ccc(F)c(Br)c2)CCSC1` (stereo not given), the INHIBITION was determined as 51.8%. Then `O=S(=O)(c1cccs1)N1CC[C@@H](O)[C@@H]1Cc1ccncc1`, with 71.9%; and `COc1ccc2c(c1)CN(Cc1ccco1)C(=O)CCN2`, with 17.7%.

Consider `Cc1ccc(-n2c(SCC(=O)O)nnc2-c2cccc(C)c2)cc1`, for which the INHIBITION is recorded as 7.52%. Then `Cc1ccc(C)c(NC(=O)c2coc(C)n2)c1`, with 62.3%; and `Cc1cnn(CCC(=O)N2CCCC(c3nc(C)c(C)s3)C2)c1` (stereo not given), with -7.35%. `O=C(NCCNC1CCCC1)c1cccs1`: the INHIBITION amounted to -0.902%. The value for `CC(c1nc(C2CC2)no1)N1CCN(Cc2cccc(C#N)c2)CC1` (stereo not given) was 60.5%; that for `O=C(NCCN1CCCCC1=O)C1CCC(=O)N(C2CCCC2)C1` (stereo not given) was 55.6%.

On to `CC(C)(C)Nc1nc(-c2cccnc2)c(-c2ccnc(NCCO)n2)s1`, for which the INHIBITION was 59%.

With `COc1cccc2c(=O)n(CCN3CCNCC3)cnc12`, the INHIBITION was determined as -109%. Then `CCc1c(C)n(CCOC)c2nc3ccccc3n2c1=O`, with -7.81%; and `O=C1COc2ccc(C(=O)N3CCCC(n4ccnc4)C3)cc2N1` (stereo not given), with -12.2%; and `Nc1nc2c(c(NC(=O)Nc3ccccc3)n1)CCCC2`, with 32.1%.

`O=C(NC1CCCC1)[C@H]1C[C@H]2OCC[C@H]2N(Cc2ccoc2)C1`: the INHIBITION was found to be -1.55%. Turning to `CCS(=O)(=O)c1ccccc1N1CCC(NC(=O)C2CC2)CC1`, the INHIBITION is reported as -9.37%.

Turning to `O=C(C1CCOC1)N1CCC2(CC1)COC2` (stereo not given), the INHIBITION is 19.8%. The value for `COc1ncc(-c2nccn2CCN(C)C)cn1` was -13.2%; that for `Cc1nonc1CN1CC[C@@](O)(C2CCC2)[C@H](C)C1` was 21.9%; that for `CC(C)Nc1ncnc2c1CCN(C(=O)[C@H]1CCCO1)CC2` was -12.2%.

Take `CCc1nnc(CN2CCCC2Cn2cc(C)cn2)o1` (stereo not given): the INHIBITION is on record as -29.1%.

Regarding `Cc1nccc([C@H]2C[C@@H]3CCN(S(C)(=O)=O)C[C@H]3O2)n1`, the INHIBITION is reported as 33.2%. In the case of `CCc1ccc(C(C)NC(=O)N2CCC(n3cncn3)CC2)cc1` (stereo not given), the INHIBITION is recorded as -73.1%. Then `COCCOCC(=O)Nc1ccc(F)cc1C`, with 55.4%; and `COc1ccccc1CCNC(=O)N1CCC(n2cncn2)CC1`, with 16.9%. Then `COc1ccccc1CN(Cc1nc(C)no1)C1CC1`, with 17.4%; and `COc1ccc(OC)c(C2CCN(C(=O)C3CCS(=O)(=O)CC3)C2)c1` (stereo not given), with 40.5%; and `Cc1cncnc1C1CCN(C(=O)C2(C)CCCCN2C)CC1` (stereo not given), with 1.45%.

Consider `O=C(Nc1ccccc1)c1cc2n(n1)CCCN(C(=O)c1ccc[nH]1)C2`, for which the INHIBITION is 28.5%.

Regarding `CN1CCCC(c2cccc(-c3cccc(F)c3)n2)C1` (stereo not given), the INHIBITION is on record as 36%. `COc1ccc(CC(=O)N2C[C@@H]3COC[C@]3(CN(C)C)C2)cc1`: the INHIBITION turned out to be 35.3%. Then `Cc1cccc(S(=O)(=O)N2CCCC3(CCCN3S(C)(=O)=O)C2)c1` (stereo not given), with -61.6%. `CS(=O)(=O)c1cncnc1C1CCCN(C(=O)Nc2ccccc2F)C1` (stereo not given): the INHIBITION is listed as -8.76%. Then `O=C(C1CC(c2cccc(F)c2)=NO1)N1CCc2ccccc21` (stereo not given), with -12.2%; and `CCc1nccn1CCC(=O)N1C[C@@H]2CC[C@H]1CN(C(=O)N(C)C)C2`, with 50.2%. The value for `NC(=O)CC1CC2(CCNCC2)c2cc(F)ccc21` (stereo not given) was 59.3%.

With `CS(=O)(=O)Nc1ccn(Cc2ccc(F)cc2Cl)n1`, the INHIBITION worked out at 31.7%. Then `O=C1CCC(C(=O)NCc2nncn2-c2ccccc2)CN1` (stereo not given), with 51%. The value for `CC(C)c1nc(CN(C)C(=O)CCNC(=O)c2ccccc2F)no1` was 12.4%. With `COc1ccsc1C(=O)NC1CCN(c2ccc(C#N)cc2)CC1`, the INHIBITION was found to be 52.6%. Turning to `Cc1ncsc1COC(=O)c1cccc2c1OCCO2`, the INHIBITION amounted to 77.9%. In the case of `Cc1ccc2c(n1)N(C)CCN(Cc1ccco1)C2`, the INHIBITION stood at 3.88%. Regarding `CCN(Cc1ccco1)C(C)c1nc(C(C)C)no1` (stereo not given), the INHIBITION is listed as -165%. With `Cc1noc(C)c1C(=O)NCC(c1ccc(F)cc1)N(C)C` (stereo not given), the INHIBITION came to 23.4%.

Consider `Cc1cc(N(C)C)cc(C2CCN(S(=O)(=O)c3cccs3)C2)n1` (stereo not given), for which the INHIBITION was found to be 46.55%. Then `O=C(NCc1cccs1)c1nc2c(o1)CN(C(=O)c1cccnc1)C2`, with -4.4%; and `Cc1oc(-c2cccc(F)c2F)nc1CN(C)CCC(C)(C)O`, with 16%; and `Cc1cnn(CC2CN(Cc3nc4ccccc4s3)CCO2)c1` (stereo not given), with 74.4%. Consider `Cc1nnc([C@@]23CCO[C@@H]2CCN(Cc2nccs2)C3)o1`, for which the INHIBITION amounted to 37.6%. Consider `O=C1NCCN1C1CCN(Cc2nc(-c3ccc(F)cc3)no2)CC1`, for which the INHIBITION worked out at 93.6%. Then `CC(C)Nc1cc(N2CCN(Cc3ccccc3)C(CCO)C2)ncn1` (stereo not given), with 9.06%; and `c1nc(N2CCOC(Cn3cncn3)C2)c2sccc2n1` (stereo not given), with 49.4%; and `O=C(NCC1(O)CCC1)c1c(O)cc(Cl)cc1Cl`, with 31%. The value for `CN(C)C(=O)[C@@H]1C[C@@H]2CCN(Cc3ccc4c(c3)OCO4)C[C@@H]2O1` was 13.1%; that for `Cc1nn(C)cc1C(=O)N1CCCn2nc(CN3CC[C@H](F)C3)cc2C1` was 38.5%. The value for `CCCC(C)C(=O)Nc1ccc(OC)nc1N1CCN(C(C)=O)CC1` (stereo not given) was 29.4%. Take `Cc1cc(N(C)C)nc(NCCn2cccn2)n1`: the INHIBITION stood at -24.4%. The value for `CC(Cn1ccnc1)NC(=O)NCc1ccc2c(c1)OCCO2` (stereo not given) was -9.76%; that for `O=C(COc1ccccc1F)N1CCCCC1c1ccn2ccnc2n1` (stereo not given) was 63.4%; that for `CCC(CC)(CNC(=O)NC1CCCC1(C)C)S(C)(=O)=O` (stereo not given) was 2.49%. Consider `CC(Cn1ccnc1)NC(=O)NCCc1ccc(Cl)s1` (stereo not given), for which the INHIBITION worked out at -5.25%. In the case of `Cc1cc(C)nc(N2CCC(c3cncc(-n4ccnc4)n3)CC2)n1`, the INHIBITION worked out at 66.4%.

As to `O=C(Nc1ccccc1F)c1nn(C2CCS(=O)(=O)C2)c2c1CCCC2` (stereo not given), the INHIBITION was 85.5%. The value for `c1csc(N2CCCN(c3ncnc4sccc34)CC2)n1` was 66.8%; that for `Cn1ccnc1-c1cn(Cc2cn3c(n2)SCC3)nn1` was 5.75%. The value for `O=S(=O)(CCCNC1CCc2ncnn2C1)c1ccccc1` (stereo not given) was 31.3%; that for `COc1ccc(-n2ccc(C(=O)NCCN3CCCCCC3)n2)cc1` was 51.1%; that for `O=C(Nc1ccc(F)c(F)c1)N1CCC2(CCC(=O)N(C3CC3)C2)CC1` was 36%.

In the case of `Cc1nc(O)cc(C2CCN(C(=O)c3[nH]nc4c3CC(C)CC4)CC2)n1` (stereo not given), the INHIBITION is 9.52%. Then `COc1ccc(OCC(=O)NS(=O)(=O)c2ccc(Cl)s2)cc1`, with 17.7%; and `Cn1nccc1-c1cccc(CC2CCN(S(C)(=O)=O)C2)n1` (stereo not given), with 12.905%. As to `O[C@@]1(c2ccccn2)CC[C@H]2CN(Cc3ccccn3)C[C@H]21`, the INHIBITION came out at 29.3%. For the compound `c1cnc(N2CCO[C@H]3CN(Cc4c[nH]cn4)C[C@H]32)cn1`, the INHIBITION was determined as 37.8%. For the compound `COc1ncccc1C(=O)NCCn1nc(C)ccc1=O`, the INHIBITION came out at 3.68%. Take `Cc1nc(N2CCOCC2)nc2c1CCN(Cc1ccsc1)CC2`: the INHIBITION came out at 60.5%. Regarding `CN1CCCN(Cn2nc(-c3ccccc3F)ccc2=O)CC1`, the INHIBITION was 18.2%.

With `Cc1nn2c(-c3snnc3C)nnc2s1`, the INHIBITION came out at 61.8%. The value for `COCCN1CCO[C@H]2CN(Cc3cc[nH]n3)C[C@H]21` was 40.3%. As to `Cc1cc2[nH]c(O)nc2cc1NCc1ccc(F)cc1`, the INHIBITION was determined as -5.64%. In the case of `CN(C)c1nc(CNC(=O)Nc2cccc([S+](C)[O-])c2)cs1` (stereo not given), the INHIBITION is listed as 12.4%. Then `CCS(=O)(=O)NC[C@]12COC[C@H]1CN(Cc1sccc1C)C2`, with 28.7%.

As to `CCS(=O)(=O)NCC1CCN(c2cnccn2)CC1`, the INHIBITION is reported as 40%. The value for `CC(=O)N1CCOCC2(C1)CN(S(C)(=O)=O)CCO2` (stereo not given) was 18.7%.

Consider `O=C(c1ccncc1F)N1CCCC1c1nc(-c2ccccc2)n[nH]1` (stereo not given), for which the INHIBITION was 16.8%. As to `COCC(=O)N1CCN(S(=O)(=O)c2ccccc2)[C@@H](C(=O)OC)C1`, the INHIBITION came to -33%.

In the case of `O=C(COC1CCCCC1)N1CCCC(n2ccnc2)C1` (stereo not given), the INHIBITION is recorded as -29.8%.

Take `Cc1ccc(CNC2CCc3nc(C(C)C)nn3C2)o1` (stereo not given): the INHIBITION was found to be -17.7%.

With `Cc1nn(C(C)(C)C)c(=O)n1CC(=O)NC(C)(C)C`, the INHIBITION worked out at -53.6%. Then `Cc1ccc(CNC(C)c2ccc(N3CCN(C)CC3)c(F)c2)o1` (stereo not given), with -11%.
